# Source: paper PMC7862700, “An all-to-all approach to the identification of sequence-specific readers for epigenetic DNA modifications on cytosine”
# Experiments:
# Experiment in all cases: DAPPL (digital affinity profiling via proximity ligation, sequencing); 10 mM Tris-HCl pH 7.5, 50 mM NaCl, 1 mM DTT, 4% glycerol, room temperature, 30 min; GST-TFs on glutathione beads, 16-mer random dsDNA library, 0.1% formaldehyde crosslink after washing; high values mean tight binding
# Conditions in all cases: protein: recombinant; tags: N-terminal GST; dsDNA, one strand shown
# FLI1 = biological target: T1, FLI1 (Homo sapiens, UniProt Q01543 1-452)
# T1 sequence: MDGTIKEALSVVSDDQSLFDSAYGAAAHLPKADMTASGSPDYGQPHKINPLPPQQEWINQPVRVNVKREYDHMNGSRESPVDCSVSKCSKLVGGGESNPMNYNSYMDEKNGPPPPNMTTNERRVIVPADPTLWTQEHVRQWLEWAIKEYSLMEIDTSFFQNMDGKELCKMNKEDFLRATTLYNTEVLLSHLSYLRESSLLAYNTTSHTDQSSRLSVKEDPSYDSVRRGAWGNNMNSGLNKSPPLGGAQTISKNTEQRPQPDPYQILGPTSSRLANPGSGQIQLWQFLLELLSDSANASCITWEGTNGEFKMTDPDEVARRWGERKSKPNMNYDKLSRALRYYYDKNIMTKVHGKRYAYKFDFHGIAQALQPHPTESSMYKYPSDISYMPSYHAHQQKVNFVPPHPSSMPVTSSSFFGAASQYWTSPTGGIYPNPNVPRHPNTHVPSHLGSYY
# Summary of the method: (§1)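 Binding signal is defined as a hexamer's read frequency for one factor over its frequency for the tag-only sample. To obtain reads, GST-fused human transcription factors were expressed in yeast, captured on glutathione beads, barcoded with DNA and pooled with that sample. Pools met 200 nmole of a 16-mer random double-stranded DNA library in Tris/NaCl/DTT/glycerol buffer for 30 min at room temperature before washing, 0.1% formaldehyde crosslinking, proximity ligation (BsaI/T4 ligase, 1 h, 37 °C), PCR and Illumina NextSeq500 sequencing.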
# GABPA = biological target: T2, GABPA (Homo sapiens, UniProt Q06546 1-454)
# T2 sequence: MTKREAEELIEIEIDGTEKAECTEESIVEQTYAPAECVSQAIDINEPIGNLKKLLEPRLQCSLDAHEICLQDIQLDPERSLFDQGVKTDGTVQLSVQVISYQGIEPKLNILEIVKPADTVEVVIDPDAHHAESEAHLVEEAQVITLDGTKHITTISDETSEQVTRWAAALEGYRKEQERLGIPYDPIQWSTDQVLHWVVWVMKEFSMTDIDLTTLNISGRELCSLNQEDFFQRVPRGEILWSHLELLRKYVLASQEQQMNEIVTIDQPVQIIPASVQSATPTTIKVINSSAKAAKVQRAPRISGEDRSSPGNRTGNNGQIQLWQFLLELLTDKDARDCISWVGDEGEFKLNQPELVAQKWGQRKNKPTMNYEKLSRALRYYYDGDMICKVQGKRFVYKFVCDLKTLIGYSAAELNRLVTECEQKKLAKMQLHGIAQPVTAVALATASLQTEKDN
# Summary of the method: as §1
# EHF = biological target: T3, EHF (Homo sapiens, UniProt Q9NZC4 1-300)
# T3 sequence: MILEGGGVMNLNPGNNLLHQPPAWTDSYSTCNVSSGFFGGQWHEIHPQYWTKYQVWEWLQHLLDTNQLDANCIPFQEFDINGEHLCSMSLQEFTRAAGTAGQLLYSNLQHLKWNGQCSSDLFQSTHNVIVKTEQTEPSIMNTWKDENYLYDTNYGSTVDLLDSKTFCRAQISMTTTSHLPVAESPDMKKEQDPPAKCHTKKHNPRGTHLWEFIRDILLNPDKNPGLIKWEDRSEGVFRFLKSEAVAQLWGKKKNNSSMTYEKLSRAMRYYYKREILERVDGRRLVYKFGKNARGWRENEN
# Summary of the method: as §1
# ELK3 = biological target: T4, ELK3 (Homo sapiens, UniProt P41970 1-407)
# T4 sequence: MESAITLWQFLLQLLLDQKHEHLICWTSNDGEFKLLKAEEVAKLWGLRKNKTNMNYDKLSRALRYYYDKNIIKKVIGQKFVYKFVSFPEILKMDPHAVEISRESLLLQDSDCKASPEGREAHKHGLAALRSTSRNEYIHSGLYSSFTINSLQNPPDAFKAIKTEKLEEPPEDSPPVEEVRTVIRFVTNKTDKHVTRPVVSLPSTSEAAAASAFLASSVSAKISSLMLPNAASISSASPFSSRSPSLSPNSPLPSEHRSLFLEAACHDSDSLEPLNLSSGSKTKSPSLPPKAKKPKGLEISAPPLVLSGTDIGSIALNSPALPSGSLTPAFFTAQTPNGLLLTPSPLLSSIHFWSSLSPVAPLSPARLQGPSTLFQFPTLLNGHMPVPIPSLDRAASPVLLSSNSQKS
# Summary of the method: as §1
# ETV5 = ETV5 (Homo sapiens, UniProt P41161 1-510)
# Summary of the method: as §1
# SPIC = biological target: T5, SPIC (Homo sapiens, UniProt Q8N5J4 1-248)
# T5 sequence: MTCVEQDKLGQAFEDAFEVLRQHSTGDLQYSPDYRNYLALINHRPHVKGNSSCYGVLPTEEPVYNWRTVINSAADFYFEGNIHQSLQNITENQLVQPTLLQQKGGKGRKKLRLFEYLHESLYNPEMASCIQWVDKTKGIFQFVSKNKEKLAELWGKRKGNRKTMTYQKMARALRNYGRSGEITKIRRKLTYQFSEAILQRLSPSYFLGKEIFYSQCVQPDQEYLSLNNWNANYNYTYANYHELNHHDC
# Summary of the method: as §1
# ERF = biological target: T6, ERF (Homo sapiens, UniProt P50548 1-548)
# T6 sequence: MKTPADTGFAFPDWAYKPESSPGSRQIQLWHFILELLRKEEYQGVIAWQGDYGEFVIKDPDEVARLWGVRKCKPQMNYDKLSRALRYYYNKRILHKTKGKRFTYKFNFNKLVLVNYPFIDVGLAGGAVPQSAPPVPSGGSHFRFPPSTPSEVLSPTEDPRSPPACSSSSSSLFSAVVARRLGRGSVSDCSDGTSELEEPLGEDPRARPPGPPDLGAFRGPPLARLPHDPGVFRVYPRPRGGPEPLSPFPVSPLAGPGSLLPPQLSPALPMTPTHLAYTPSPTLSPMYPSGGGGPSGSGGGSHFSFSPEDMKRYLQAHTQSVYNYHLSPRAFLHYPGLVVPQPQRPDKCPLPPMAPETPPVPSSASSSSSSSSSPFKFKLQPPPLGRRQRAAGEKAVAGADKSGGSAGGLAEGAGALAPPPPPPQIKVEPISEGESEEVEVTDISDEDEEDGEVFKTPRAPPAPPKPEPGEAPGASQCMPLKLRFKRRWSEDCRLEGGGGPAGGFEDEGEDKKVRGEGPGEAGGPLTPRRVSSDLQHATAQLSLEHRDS
# Summary of the method: as §1
# Chain of ETV5 (P41161 whole entry): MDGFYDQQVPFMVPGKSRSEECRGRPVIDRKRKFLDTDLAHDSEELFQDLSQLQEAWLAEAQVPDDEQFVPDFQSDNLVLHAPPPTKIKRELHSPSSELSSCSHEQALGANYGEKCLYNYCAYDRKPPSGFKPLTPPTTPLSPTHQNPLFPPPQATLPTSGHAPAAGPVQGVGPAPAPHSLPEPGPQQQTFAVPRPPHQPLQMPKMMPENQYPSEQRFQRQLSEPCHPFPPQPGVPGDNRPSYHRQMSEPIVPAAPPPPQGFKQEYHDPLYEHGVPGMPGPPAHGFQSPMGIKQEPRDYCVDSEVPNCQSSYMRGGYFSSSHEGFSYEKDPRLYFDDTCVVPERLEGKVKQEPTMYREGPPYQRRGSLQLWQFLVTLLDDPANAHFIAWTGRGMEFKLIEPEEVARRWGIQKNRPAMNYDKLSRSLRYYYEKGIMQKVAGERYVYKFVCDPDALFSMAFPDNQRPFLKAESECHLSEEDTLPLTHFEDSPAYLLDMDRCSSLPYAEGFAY
sequence,measurement,setting,value
TGGGTA,binding signal,FLI1,"1.04 fold enrichment (6-mer frequency, TF over GST control)"
same,binding signal,GABPA,"1.05 fold enrichment (6-mer frequency, TF over GST control)"
same,binding signal,EHF,"1.01 fold enrichment (6-mer frequency, TF over GST control)"
same,binding signal,ELK3,"1.12 fold enrichment (6-mer frequency, TF over GST control)"
same,binding signal,ETV5,"1.02 fold enrichment (6-mer frequency, TF over GST control)"
same,binding signal,SPIC,"1.03 fold enrichment (6-mer frequency, TF over GST control)"
same,binding signal,ERF,"1.14 fold enrichment (6-mer frequency, TF over GST control)"
